Laboratory results from PubChem BioAssay (NCI).
About 79,000 compounds went through this panel and 15% of them were active in at least one assay; those are over-represented in the sample as a whole. Cut-off read from the data, not from the text of the source: active = growth inhibition above about 70%; inactive = the rest.

Assays:
[1] = NCI Yeast Anticancer Drug Screen. Data for the rad50 strain (AID 155);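 note: 0% = growth of vehicle-only cultures of the same strain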; conditions: S. cerevisiae rad50 strain growth inhibition; at 50.0 µM; stronger effect = higher value
In short: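 Yeast carrying a defined DNA repair defect were exposed to test compounds, and growth was compared with vehicle-treated controls to give percent inhibition.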

[2] = NCI Yeast Anticancer Drug Screen. Data for the mec2-1 strain (AID 157); conditions: S. cerevisiae mec2-1 strain, at 50.0 µM, stronger effect = higher value
In short: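 Vehicle-treated cultures served as reference for growth inhibition of compound-exposed mec2-1 yeast.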

[3] = NCI Yeast Anticancer Drug Screen. Data for the sgs1 mgt1 strain (AID 161);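 note: 0% = growth of cultures given vehicle only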; conditions: S. cerevisiae sgs1 mgt1 strain, at 50.0 µM, stronger effect = higher value
In short: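 Test agents were incubated with a DNA-repair-mutant yeast strain. Growth was then read and compared against vehicle-treated controls.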

[4] = NCI Yeast Anticancer Drug Screen. Data for the cln2 rad14 strain (AID 165);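 note: 0% = growth equal to vehicle treated cultures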; conditions: S. cerevisiae cln2 rad14 strain, at 50.0 µM, stronger effect = higher value
In short: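 Each compound was tested on cln2 rad14 yeast. Inhibition of growth was calculated against vehicle-exposed controls.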

[5] = NCI Yeast Anticancer Drug Screen. Data for the bub3 strain (AID 167); conditions: S. cerevisiae bub3 mutant strain, at 50.0 µM, stronger effect = higher value
In short: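 Compounds were applied to a genetically altered yeast strain carrying a cell-cycle control defect. Growth inhibition was scored against vehicle-treated controls.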

[6] = NCI Yeast Anticancer Drug Screen. Data for the mlh1 rad18 strain (AID 175); conditions: S. cerevisiae mlh1 rad18 strain growth inhibition; at 50.0 µM; stronger effect = higher value
In short: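 Vehicle-treated cultures served as the reference for growth inhibition in a yeast strain carrying DNA damage repair alterations exposed to each compound.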

Measured: growth inhibition

Cc1ccc(Cl)cc1N1C(=O)CC(Sc2ccccc2N)C1=O (stereo not given)
inactive: [1] 21.9% | [2] -2.8% | [3] 28.4% | [4] 8.65% | [5] 30.8% | [6] 20.2%

O=C(/C=C\c1ccc(O)cc1)c1ccccc1
inactive: [1] 15.9% | [2] -14.3% | [3] 45.9% | [4] 8.6% | [5] 29.6% | [6] 14.1%

CCCCCC(C)(CC(=O)O)CC(=O)O
inactive: [1] -18.6% | [2] -15.3% | [3] -21.4% | [4] -27.8% | [5] 0.7% | [6] -15.4%

CC(=O)Nc1cccc(NC(C)=O)n1
inactive: [1] 6.25% | [2] 10.8% | [3] 1.25% | [4] -5% | [5] 7.8% | [6] 6.1%

Cc1ccc(/C=C2\SC(=S)N(c3ccc(F)cc3)C2=O)o1
inactive: [1] 14.7% | [2] 10.9% | [3] 28.4% | [4] 17.4% | [5] 15.8% | [6] 23.9%

COc1ccc(NC(=O)CCl)cc1
inactive: [1] 29.7% | [2] 12.8% | [3] 24.4% | [4] 17.9% | [5] 36.7% | [6] 23.6%

CC(C)(C)c1cc(O)c(C(C)(C)C)cc1O
inactive: [1] 12.1% | [2] -0.05% | [3] 6.05% | [4] -1.85% | [5] 0.15% | [6] 11.2%

O=c1[nH]c(O)c(/C=C2/C=Nc3ccccc32)[nH]1
inactive: [1] 0.45% | [2] -5.85% | [3] -8.35% | [4] -15.2% | [5] 4.1% | [6] 0.6%

CC(C)=NNC(N)=S
inactive: [1] 2.45% | [2] -9.4% | [3] -23.9% | [4] -22.8% | [5] 2.35% | [6] -3.95%

CC(C)CCCC(=O)O
inactive: [1] -9.7% | [2] -7.5% | [3] -1.25% | [4] 27.8% | [5] -2.95% | [6] -13.8%

C=CCCCCCCCCCOC(C)=O
inactive: [1] -14.3% | [2] -41.1% | [3] -20.4% | [4] -9.5% | [5] -2.8% | [6] 8.25%

CC(C)NC(=O)OCc1c(COC(=O)NC(C)C)c(-c2ccc(Cl)c(Cl)c2)n2c1SCC2
inactive: [1] 33.9% | [2] -7.95% | [3] 15.9% | [4] -1.35% | [5] 2.9% | [6] 52.9%

CC(=O)Cc1ccc(-c2ccccc2)cc1
inactive: [1] 18.4% | [2] 14.8% | [3] 8.3% | [4] -25.4% | [5] 10.3% | [6] 24.6%

CC(=O)c1ccc(C)c(N)c1
inactive: [1] -4.15% | [2] 0.15% | [3] 6.25% | [4] -0.6% | [5] -2.15% | [6] 27.4%

O=C(CCl)Nc1ccc2c(c1)C(=O)c1ccc(NC(=O)CCl)cc1C2=O
inactive: [1] 6.3% | [2] -4.85% | [3] 4.15% | [4] 1.7% | [5] -21.2% | [6] 21.9%

CCNCCCCNCCCCNCCCCNCCCCNCC
inactive: [1] -16.6% | [2] 4.25% | [3] -6.1% | [4] 11.2% | [5] 3.95% | [6] 6.7%

C#C[C@H]1CCCCCC1O (stereo not given in full)
inactive: [1] 13.1% | [2] 2% | [3] -1.35% | [4] 14.4% | [5] -6.75% | [6] 21.9%

CC(=O)OCC1=CC2OC(=O)C3=COC(OC4OC(CO)C(O)C(O)C4O)C1C32 (stereo not given)
inactive: [1] 11.6% | [2] -3.55% | [3] 10.3% | [4] 13.4% | [5] 16.6% | [6] -51.6%

O=[N+]([O-])c1ccc(/C=C/C=C/c2ccccc2)c(Cl)c1
inactive: [1] -8.75% | [2] -18.3% | [3] -3.4% | [4] -45.1% | [5] -4.85% | [6] -11.4%

O=C(/C(=N/O)c1ccccc1)c1ccccc1
inactive: [1] 7.4% | [2] -21.6% | [3] 1.35% | [4] -25.5% | [5] 4.85% | [6] 12.2%

COC(=O)/C=C/C(=O)NC(N)=O
inactive: [1] -19.6% | [2] -41.2% | [3] -22.1% | [4] 9.95% | [5] -17.2% | [6] -8.05%

CCOc1ccc(/C=N/N=C(N)N)cc1OCC
inactive: [1] -31.4% | [2] -18% | [3] -17.6% | [4] -53.4% | [5] -8.4% | [6] -11.9%

CC1(C(N)=O)CCC(C(=O)O)C1(C)C (stereo not given)
inactive: [1] 10.3% | [2] -3.45% | [3] 14.4% | [4] -29.9% | [5] -3.45% | [6] 8.15%

CC(C)CCOC(=O)c1ccccc1
inactive: [1] -7.2% | [2] -22.5% | [3] -34.1% | [4] -68.9% | [5] -29.1% | [6] -22.9%

CS(=O)CC1=NC(=N)N=C1CS(C)=O (stereo not given)
inactive: [1] -9.75% | [2] -11.2% | [3] 12.1% | [4] -22.1% | [5] 2.85% | [6] 5.75%

COc1ccc(/C=C/c2cccc[n+]2C)cc1
inactive: [1] 1.35% | [2] 1.3% | [3] -7.1% | [4] 0.55% | [5] -9.9% | [6] -11.2%

COS(=O)(=O)c1ccc(Br)cc1
inactive: [1] -6% | [2] -23.4% | [3] -17.3% | [4] -60.8% | [5] 0.6% | [6] -26.2%

CC1(C)OC(=O)C(c2ccsc2)C(=O)O1
inactive: [1] -6.25% | [2] -9.35% | [3] -20.4% | [4] 32.8% | [5] -7.05% | [6] -3.7%

COc1cc2c3cc1Oc1c(OC)c(OC)cc4c1C(Cc1ccc(O)c(c1)Oc1ccc(cc1)CC3N(C)CC2)N(C)CC4 (stereo not given)
inactive: [1] 1.05% | [2] 0.55% | [3] 0.65% | [4] 6.9% | [5] 8.1% | [6] -89.8%

COc1cc(/C=C/C(=O)c2ccccc2)cc(OC)c1OC
inactive: [1] -4.7% | [2] -5.8% | [3] -3% | [4] 34.5% | [5] -18.1% | [6] -2.3%

CC1(C)/C(=C\CO)C2CCC1C2 (stereo not given)
inactive: [1] 12.7% | [2] 0.05% | [3] 1.95% | [4] -4.95% | [5] -2.65% | [6] 3.7%

O=C(O)c1ccccc1NCc1ccco1
inactive: [1] -14.7% | [2] -40.9% | [3] 14% | [4] 7.85% | [5] -19.6% | [6] -5.7%

C[C@@H](c1ccccc1)[C@@H](C(=O)O)c1ccccc1
inactive: [1] 8.3% | [2] 5.4% | [3] 8.3% | [4] -38.6% | [5] -5.65% | [6] 29.7%

O=C(O)C(c1ccccc1)C(O)c1ccccc1 (stereo not given)
inactive: [1] 5.35% | [2] -21.4% | [3] -22.7% | [4] -26.1% | [5] -30.4% | [6] -7.45%

CCOC(=O)C(=O)C=P(c1ccccc1)(c1ccccc1)c1ccccc1
inactive: [1] -29.5% | [2] -22.4% | [3] -21.9% | [4] -8.9% | [5] -40.9% | [6] -24.2%

CC1(c2ccccc2)NC(=O)NC1=O (stereo not given)
inactive: [1] 26.7% | [2] -8.85% | [3] 0.8% | [4] -1.3% | [5] -7.65% | [6] 23.9%

COc1ccccc1NC(=O)C1=C(C)NC(C)=C(C(=O)Nc2ccccc2OC)C1c1cccc([N+](=O)[O-])c1
inactive: [1] -3.3% | [2] 23.2% | [3] -8.05% | [4] -3.9% | [5] 20.4% | [6] 11.3%

COc1cc2cc(OC(C)=O)c3cc4c(cc3c2c(OC)c1OC)OCO4
inactive: [1] -18.4% | [2] -10.8% | [3] -16.3% | [4] -5.2% | [5] -21.9% | [6] -25.1%

CCOC(=O)CCCS(C)(=O)=O
inactive: [1] -26.5% | [2] -19.6% | [3] -32% | [4] -17.9% | [5] -1.95% | [6] 7.3%

C/C(O)=C(\C=N\C(N)=S)C(=O)Nc1ccccc1
inactive: [1] -4.6% | [2] -8.1% | [3] -23.9% | [4] -0.55% | [5] -2.45% | [6] 3.7%
